From PubChem BioAssay AID2673 (National Center for Advancing Translational Sciences (NCATS), 2010)
Inconclusive results are not listed. Unmarked numbers belong to inactive results. Active and inactive are the calls of the source. The call rests on the fitted dose curve; in most records, active means well fitted activation curve with a large enough effect; inconclusive means small, poorly fitted or top-dose-only effect; inactive means no such curve, though single readings can be large or run the other way.

Test: qHTS Multiplex Assay to Identify Dual Action Probes in a Cell Model of Huntington: Cytoprotection confirmation (ATP)
Conditions: PC12 HttQ103 induced, ATP luminescence 40 h; series mostly up to 46.1 µM; cytoprotection, positive = protection: at the top concentration
From the text: NIH Chemical Genomics Center [NCGC]
NIH Molecular Libraries Probe Production centers Network [MLPCN]
Assay Submitter (PI): Wei Zheng
Huntington's disease is a neurodegenerative disorder caused by a trinucleotide repeat expansion in Exon 1 of the Huntingtin gene. The CAG trinucleotide encodes glutamine and polyglutamine expansions cause cell death in selective areas of the brain. Huntington polyglutamine repeats have the tendency to form aggregates which are observable in later stages of the disease. The exact nature of the aggregates, whether toxic, protective, or insignificant, is unclear.
A stable PC12 cell line containing a gene fusion of Exon 1 of the Huntingtin gene linked to GFP under the control of the inducible ecdysone promoter were used as the cell-based model of Huntington Disease for high throughput screening. Exon 1 of the Huntingtin gene contained an expansion of 103 polyglutamines (Q103) which, when expressed, caused cell death and distinct, bright GFP aggregates. The amount of cell death and the size and intensity of GFP aggregates increased over time and induction level. The cell death were quantified with a measurement of ATP content in the cells. A maximal 40-50% of cell death was observed when the Huntington gene was induced in this cell line.
We optimized this assay in a homogeneous 1536 well format. A quantitative high throughput screen (qHTS) was conducted on the PC12 cells which were induced to express the toxic fusion construct. Small molecules which prevented cell death were identified by using a luminescent ATP quantification method (Perkin Elmer's ATPlite).
PC12 cells stably containing a construct with an ecdysone inducible promoter expressing GFP fused to the exon 1 of HTTQ103 (Huntington protein which containing a 103 ployglutamine expansion) were used.
NCGC Assay Protocol Summary:
Sequence, Parameter, Description
1, Reagent, 5 uL 1500 cells/well 1536 TC treated White clear bottom plate
2, Compound, 23 nL Tebufenozide inducer (100 nM final) to all columns
3, Compound, 23 nL 40 uM to 0.5 nM Libraries
5, Reagent, 5 ul ATPLite cell death assay reagent
6, Detector, 4 sec integration with a Viewlux Luminescent
Media consisted of phenol red free DMEM + 5% equine serum (Hyclone # SH30072.03 ), 5% supplemented Bovine Calf Serum (Hyclone # SH30074.03 ), 1x pen/strep, no G418

Structure (SMILES)	cytoprotection, positive = protection [%]	Potency
CCc1ccc2oc(-c3cc(N)ccc3O)nc2c1	-77.5	–
Cn1nnnc1Sc1ncnc2scc(-c3ccc4c(=O)ccoc4c3)c12	-107	–
Cn1nnnc1Sc1ncnc2scc(-c3ccccc3C#N)c12	–	28.2 µM (active)
O=C(Nc1ccccc1)C1=C(O)CC(c2ccco2)CC1=Nc1ccccc1 (stereo not given)	-18.2	–
CNCCCN1c2ccccc2CCc2ccccc21	-12.1	–
Cn1nnnc1Sc1ncnc2scc(-c3ccsc3)c12	–	11.2 µM (active)
C[C@]12CC[C@@H]3c4ccc(OC(=O)c5ccccc5)cc4CC[C@H]3[C@@H]1CC[C@@H]2O	-43.4	–
Cn1nnnc1Sc1ncnc2scc(-c3cccc(S(C)(=O)=O)c3)c12	-108	–
Cn1nnnc1Sc1ncnc2scc(-c3cccc(C(F)(F)F)c3)c12	–	14.1 µM (active)
CS(=O)(=O)c1ccc([C@H](O)[C@H](CO)NC(=O)C(Cl)Cl)cc1	-10.2	–
Cc1ccccc1-c1csc2ncnc(Sc3nnnn3C)c12	13	–
Cn1nnnc1Sc1ncnc2scc(-c3cccc(Br)c3)c12	-108	–
CC(C)(C)n1nnnc1C(c1ccc2ncccc2c1)N1CCSCC1 (stereo not given)	-8.22	–
COc1ccc(NC(=O)c2sc(SC)nc2N)cc1	-9.58	–
Cn1nnnc1Sc1ncnc2scc(-c3cc4ccccc4o3)c12	-107	–
Cn1nnnc1Sc1ncnc2scc(-c3cccc([N+](=O)[O-])c3)c12	–	25.1 µM (active)
Cn1nnnc1Sc1ncnc2scc(-c3cccc4ccccc34)c12	–	8.91 µM (active)
O=[N+]([O-])c1ccc(O)c2ncccc12	-52.7	–
C=C1CCC2[C@](C)(CO)[C@H](O)CC[C@@]2(C)[C@@H]1C/C=C1/C(=O)OC[C@H]1O (stereo not given in full)	-69.3	–
Cn1nnnc1Sc1ncnc2scc(-c3ccc(S(C)(=O)=O)cc3)c12	–	17.8 µM (active)

Structure (SMILES)	cytoprotection, positive = protection [%]	Potency
Cn1nnnc1Sc1ncnc2scc(-c3ccc(Cl)cc3)c12	-97.3	–
Cc1cc(C)nc(Sc2nc(C)nc3c2oc2ccccc23)n1	-2.25	–
COc1cc(NC(=O)c2cc3nc(C)cc(C)n3n2)c(OC)cc1Cl	-22.2	–
Cn1nnnc1Sc1ncnc2scc(-c3ccccc3)c12	–	25.1 µM (active)
COc1ccc2c(c1)-c1c(ssc1=S)C(C)(C)N2	4.29	–
O=C(O)c1cc(=O)c2ccc(Cl)cc2[nH]1	8.97	–
Cn1nnnc1Sc1ncnc2scc(Br)c12	-109	–
C=CCC(=O)OCCCCCCOc1ccc(C(=O)O)cc1	7.21	–
CN(C)c1ccc(-c2n(C)c3ccccc3[n+]2C)cc1	-37.4	–
Cc1nnc2n1N=CC=C(c1ccccc1)S2	28.2	–
CN1C(=O)NC(NC(=O)c2cccs2)(C(F)(F)F)C1=O (stereo not given)	8.42	–
CCN(Cc1ccncc1)C(=O)c1cc(Br)cc(Br)c1O	-3.56	–
CC(=O)Oc1cccc(C(=O)O)c1OC(C)=O	-18.4	–
Cn1nnnc1Sc1ncnc2scc(-c3ccc(F)cc3)c12	–	25.1 µM (active)
C=C(C)C(=O)OCCCCCCOc1ccc(C(=O)O)cc1	1.06	–
NC(=O)c1sc2nc3c(c(-c4cccs4)c2c1N)CCCCC3	-0.102	–
COc1ccccc1-n1nnnc1S(=O)(=O)Cc1ccc(Cl)cc1	10.7	–
CC(C(=O)O)c1ccc(CC2CCCC2=O)cc1 (stereo not given)	-43.9	–
N#CCCn1c(Cl)nc2ccccc21	-11.9	–
C[C@@H]1CNCCN1S(=O)(=O)c1cccc2cnccc12	0.336	–
